Where “and” joins values, the source holds several entries; their conditions need not be identical. Equal values may be shown once. Screen size: about 420,000 compounds; about 50,000 (12%) were called active. Where a call stands in place of a potency, no number is given. Another 26% or so got no clear call; they are omitted. The sample holds actives, similar compounds and a random draw of the others, so the mix is not that of the screen. Calls follow the shape of the dose curve; as a rule, active = well fitted inhibition curve with a large enough effect; inconclusive = small, poorly fitted or top-dose-only effect; inactive = flat fitted curve, though single readings scatter. Where a structure was tested more than once in an assay, its records may differ in their call.
Potency is read from the fitted curve at half-maximal effect.

The test is described as follows: qHTS for Inhibitors of human tyrosyl-DNA phosphodiesterase 1 (TDP1): qHTS in cells in presence of CPT. Also: nearly all actives have a fitted effect of over 55% in size. As to conditions: chicken DT40 Tdp1-/-;hTDP1 cells + 20 nM CPT, ATP luminescence, 48 h; series mostly up to 46.2 µM. A digest of the protocol:
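Cell growth measured by CellTiter-Glo luminescence after a minimum 48 h, 37 C compound exposure with 20 nM CPT in Tdp1-knockout DT40 cells stably expressing hTDP1, seeded 400/well; qHTS titration format.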
In general terms: qHTS replaces the single test concentration by a dilution series.
On to `Cc1ccc(C(=O)Nc2ncccc2C)cc1S(=O)(=O)N1CCOCC1`, for which the Potency entry is “inactive”.

Consider `Cc1c(C(=O)Nc2cccc(-c3nnc4n3CCCCC4)c2)oc2ccccc12`, for which the Potency was 14.6 µM (active).

For `CC(=O)CC(CC(=O)NC1CCCCC1)c1ccccc1` (centres undefined), the Potency result is “inactive”.

On to `CC(C)(C)NC(=O)C(=O)NCc1ccncc1`, for which the Potency result was “inactive”.

With `CN1C2CCC1CC(NC(=O)c1ccc([N+](=O)[O-])cc1)C2` (centres undefined), the Potency result was “inactive”.

Take `Cc1ccc2oc(=O)c3cnn(CC(=O)NCc4ccccc4Cl)c3c2c1`: the Potency result was “inactive”.

In the case of `CC(=O)Nc1ccc(S(=O)(=O)N2CCC(C(=O)N[C@@H](Cc3ccccc3)C(=O)O)CC2)cc1`, the Potency entry was “inactive”.

With `CC(=O)NCCC(=O)Nc1cc(S(=O)(=O)N2CCOCC2)ccc1N1CCOCC1`, the Potency result was “inactive”.

Turning to `CCOC(=O)c1ccccc1CN1C(=O)c2ccccc2S1(=O)=O`, the Potency entry is “inactive”.

For the compound `Cc1cc(C)cc(NC(=O)C2CCN(c3nc(C)cc(C)n3)CC2)c1`, the Potency result was “inactive”.

Take `COc1cc(OC)nc(N/N=C(\c2ccccc2)c2ccncc2)n1`: the Potency result was “inactive”.

For `O=C(CN1CCC(O)(c2ccccc2)CC1)Nc1ccc2c(c1)OCCO2`, the Potency result was “inactive”.

For `COc1ccc(NC(=O)Nc2cccc(-c3noc(C)n3)c2)cc1`, the Potency entry is “inactive”.

Take `CC(C)=CCc1ccc(O)c(=O)cc1C(C)C`: the Potency is 20.6 µM (active).

As for `COc1ccc(S(=O)(=O)N2CCCCC2)cc1C(=O)NC1CCS(=O)(=O)C1` (centres undefined), the Potency result is “inactive”.

On to `COc1cc(/C=C2/C(=O)ON=C2C)ccc1OCc1ccccc1F`, for which the Potency is 11.6 µM (active).

In the case of `Cc1c(C(=O)N(C)CCc2cnn(C)c2)oc2c(F)cccc12`, the Potency entry is “inactive”.

Turning to `O=C(CCC(=O)n1ncc2ccccc21)NCc1ccccc1Cl`, the Potency result was “inactive”.

Take `Cc1onc(-c2ccccc2)c1C(=O)N1CCN(S(=O)(=O)c2ccccc2C(F)(F)F)CC1`: the Potency result is “inactive”.

For the compound `CCC(=O)N1CCc2cc(S(=O)(=O)NC(Cc3ccccc3)C(=O)NCc3ccc(C)cc3)ccc21` (centres undefined), the Potency result was “inactive”.

With `O=C(CCN1CCCO1)N1CCCC(N2CCN(c3cccc(C(F)(F)F)c3)CC2)C1` (centres undefined), the Potency result was “inactive”.

For `Cc1nc2nc(C)c(CCC(=O)N3CCN(c4ccccc4)CC3)c(C)n2n1`, the Potency result is “inactive”.

On to `COc1cc(OC)cc(-c2nnc(N(C)C(=O)c3ccncc3)s2)c1`, for which the Potency entry is “inactive”.

In the case of `CCOC(=O)c1cc(-c2ccccc2)n(-c2cccc(C(=O)Nc3cc(OC)cc(OC)c3)c2)c1C`, the Potency entry is “inactive”.

Take `COc1ccccc1/C=C/C(=O)NC(=S)N1CCOCC1`: the Potency result is “inactive”.

`NC(=O)Cc1nc2scc(-c3ccc(Cl)cc3)c2c(=O)[nH]1`: the Potency result was “inactive”.

On to `CC(NC(=O)c1cccc(S(=O)(=O)N2CCc3ccccc3C2)c1)c1ccco1` (centres undefined), for which the Potency entry was “inactive”.

In the case of `Cc1nc([N+](=O)[O-])nn1C12CC3CC(CC(Br)(C3)C1)C2`, the Potency is 23.1 µM (active).

For `Cc1cccc(N=Nc2c(O)[nH]c3ccc(F)cc23)c1`, the Potency entry is “inactive”.

Consider `CCc1c(C)sc(NC(=O)C2c3ccccc3Oc3ccccc32)c1C(=O)OC(C)C`, for which the Potency result was “inactive”.

Take `CCC(C)C(NC(=O)C1CCC(=O)N1C(=O)OCc1ccccc1)C(=O)NC(C(=O)N1CCCC1C(N)=O)C(C)CC` (centres undefined): the Potency entry is “inactive”.

`O=C(O)CC(CC(=O)N1CCOCC1)c1ccccc1` (centres undefined): the Potency result is “inactive”.

With `O=c1[nH]c(N2CCOCC2)nc2ccccc12`, the Potency entry was “inactive”.

As to `CNC(=O)c1sc(NCc2ccccc2OC)nc1C`, the Potency result was “inactive”.

Turning to `c1ccc2c(NC3C4CC5CC(C4)CC3C5)nc(N3CCOCC3)nc2c1` (centres undefined), the Potency was 10.3 µM (active).

As to `C/C(=N\NC(=O)CSc1nc2ccccc2c(=O)n1-c1ccccc1C)c1cccs1`, the Potency was 23.1 µM (active).

In the case of `Cc1cccc2c1N(CCOc1ccccc1)C(=O)C2=O`, the Potency is 2.06 µM (active).

Regarding `CC(C)C[C@H]1CNC(=S)N1C[C@H]1CCCN1C[C@H](Cc1ccc(O)cc1)N1C[C@H](Cc2ccc(O)cc2)N(CC2CCCCC2)C1=S`, the Potency was 25.9 µM (active).

Consider `COc1ccc(CC(NC(C)=O)C(=O)NC2CCN(C(=O)c3ccc(Cl)cc3)CC2)cc1` (centres undefined), for which the Potency result is “inactive”.

For the compound `O=C(NCC(O)c1ccc([N+](=O)[O-])cc1)C1CCCCC1` (centres undefined), the Potency entry was “inactive”.

Consider `O=C(O)c1cc(S(=O)(=O)N(Cc2ccccc2)c2ccccc2)ccc1Cl`, for which the Potency result is “inactive”.

With `CCOC(=O)c1ccc2c(c1)nc(C)n2CC`, the Potency result is “inactive”.

For `CCC1CN(CCNC(=O)c2ccsc2)Cc2cc(OC)ccc2O1` (centres undefined), the activity change, negative = growth inhibition was 9.24% [at 9.04 µM] (inactive).

As to `CC(C)c1ccc(NC(=O)C2CCCN(S(=O)(=O)c3cccnc3)C2)cc1` (centres undefined), the Potency is 16.4 µM (active).

Consider `Cc1ccc(S(=O)(=O)N2[C@@H](c3cccc4ccccc34)C(C(=O)O)=C[C@H]2C(C)(C)C)cc1`, for which the Potency result is “inactive”.

Take `CC(C)NC(=O)NNc1c(Cl)cncc1Cl`: the Potency result was “inactive”.

For the compound `O=C(Nc1nccs1)C1CCCN1S(=O)(=O)c1cccc2cccnc12` (centres undefined), the Potency result was “inactive”.

As for `Cc1cc([N+](=O)[O-])c(=O)[nH]c1C`, the Potency result was “inactive”.

`COc1ccc(C2c3c(C)nn(-c4ccccc4)c3NC(=O)N2c2ccccc2)cc1` (centres undefined): the Potency entry is “inactive”.

Regarding `Cc1cccc(NC(=O)c2cccc(S(=O)(=O)N3CCCC3)c2)n1`, the Potency entry is “inactive”.

Regarding `COC(=O)c1ccc(CSc2nncn2N)cc1`, the Potency entry was “inactive”.

With `Cc1cc(C)cc(NC(=O)Cn2nc(N3CCN(c4ccccc4)CC3)ccc2=O)c1`, the Potency result was “inactive”.

Turning to `CCN(CC)c1ccc(/C=C/c2c(C)cnc3ccc(C)cc23)cc1`, the Potency is 11.2 µM (active).

Take `COc1ccc(/C=N/Nc2nc(-c3ccc(C)cc3)c(C#N)c(=O)[nH]2)cc1`: the Potency entry is “inactive”.

On to `COc1ccc(-c2cc(-c3ccccc3)nc3c2COc2ccc(Cl)cc2-3)cc1`, for which the Potency entry was “inactive”.

Consider `CC(C)CN1CCC1(C)C(=O)Nc1ccc(OC(F)F)cc1` (centres undefined), for which the Potency entry is “inactive”.

Turning to `Cc1ccc(NC(=O)CN2C(=O)NC(C)(c3ccc(Cl)cc3)C2=O)c(Br)c1` (centres undefined), the Potency result was “inactive”.

For the compound `CCOC(=O)Cc1csc(NC(=O)CSc2nc(C)cc(=O)[nH]2)n1`, the Potency is 23.1 µM (active).

On to `COc1ccc(CCNC(=O)COc2cc(C)cc3oc(=O)c(C)c(C)c23)cc1OC`, for which the Potency entry is “inactive”.

As to `C=CCNC(=O)C1CC2c3ccccc3C1c1ccccc12` (centres undefined), the Potency result was “inactive”.

On to `O=C(CC1CCCCC1)NCc1ccc(F)cc1`, for which the Potency entry is “inactive”.

Regarding `C/C(=N/OC(=O)c1cccc(C(F)(F)F)c1)c1cnccn1`, the Potency entry was “inactive”.

Turning to `COc1ccc(N2CCN(C(=O)c3ccc4c(Cl)c5c(nc4c3)CCCC5)CC2)cc1`, the Potency result is “inactive and 20.6 µM (active)”.

With `O=C1NC(c2ccccc2)CCC1(Cl)Cl` (centres undefined), the Potency result is “inactive”.

With `COC(=O)CC(CC(=O)OC)n1cccc1`, the Potency entry was “inactive”.

In the case of `Cc1cccc2cc(CN(C(=O)c3cccs3)c3ccccc3)c(=O)[nH]c12`, the Potency entry is “inactive”.

`CCOc1ccc(N2CC(c3nc4ccccc4n3CCOc3ccc(OC)cc3)CC2=O)cc1` (centres undefined): the Potency was 20.6 µM (active).

For `O=C1CC(c2ccccc2)C(=O)N1c1cccc(O)c1` (centres undefined), the Potency result was “inactive”.

As to `COC(=O)C1(C)NC(c2ccc(C)cc2)C2C(=O)N(c3ccc(F)cc3)C(=O)C21` (centres undefined), the Potency entry was “inactive”.

In the case of `CCCCCCNC(=O)O[C@H]1CN(C(=O)OC(C)C)N(C(=O)OC(C)C)[C@@H]2CN(S(=O)(=O)c3ccc(C)cc3)C[C@]12O`, the Potency was 18.4 µM (active).

Consider `Cc1cc(NC(=O)c2cc3ccccc3o2)no1`, for which the Potency entry was “inactive”.

With `COc1ccc2c(c1)CCc1cnc(-n3ncc(C(=O)NCCN4CCOCC4)c3C)nc1-2`, the Potency result was “inactive”.

On to `CCN(CC(=O)Nc1ccccc1C(F)(F)F)C(=O)C1CCN(C(=O)Nc2ccccc2)CC1`, for which the Potency result was “inactive”.

For the compound `CCCS(=O)(=O)NC(=O)C1(C)CCCN(C(=O)c2cc(C)on2)C1` (centres undefined), the Potency entry was “inactive”.

Consider `CCSc1nsc(NC(=O)Nc2ccccc2OC)n1`, for which the Potency entry is “inactive”.

As for `Cc1ccc(C(=O)Cc2nnc(C)s2)cc1`, the Potency entry was “inactive”.

As for `O=C(NCc1ccc2c(c1)OCO2)c1c(-c2ccsc2)sc2ccccc12`, the Potency is 14.6 µM (active).

Consider `Fc1ccc(-c2nc(Nc3cccc(Cl)c3)nc3c2COc2ccccc2-3)cc1`, for which the Potency entry was “inactive”.

Consider `CCc1ccc2c(c1)NC(=O)C2(C)Cc1ccc(OC(F)(F)F)cc1` (centres undefined), for which the Potency is 20.6 µM (active).

Turning to `COc1cc(NS(=O)(=O)c2ccc(N/C=C(\C=O)c3nc4cc(Cl)ccc4o3)cc2)nc(OC)n1`, the Potency entry was “inactive”.

`O=C(NCc1ccncc1)C1CCN(C(=O)c2cccc(Cl)c2)CC1`: the Potency entry is “inactive”.

As for `COc1ccccc1C(=O)OCC(=O)NCCNC(=O)COC(=O)c1ccccc1OC`, the Potency result was “inactive”.

Take `COc1ccccc1N1CCN(C(=O)c2cc(=O)c3cc(C)cc(C)c3o2)CC1`: the Potency is 0.0052 µM (active).

As for `CCOC(=O)c1[nH]c(C)c(CCC(=O)NCc2ccccc2C)c1C`, the Potency result was “inactive”.

Turning to `CC(=O)c1ccc(S(=O)(=O)N2CCC(Oc3ccc(-n4cnnn4)cc3)CC2)cc1`, the Potency result is “inactive”.

As for `COc1ccc(CCNS(=O)(=O)c2cccc([N+](=O)[O-])c2)cc1`, the Potency entry is “inactive”.

For the compound `CCC1S/C(=N/N=C/c2ccco2)NC1=O` (centres undefined), the Potency entry was “inactive”.

For the compound `COCCNc1nc(-c2ccccc2)nc2c1oc1ccccc12`, the Potency result is “inactive”.

Regarding `COc1cc(/C=N/NC(=O)c2cc(-c3ccccc3C)nc3ccccc23)cc(OC)c1O`, the Potency is 5.8 µM (active).

Take `CC(O)c1nc2c(c(=O)n(C)c(=O)n2C)n1C` (centres undefined): the Potency entry was “inactive”.

Turning to `Cc1cc(N2C(=O)C(=O)/C(=C(/O)c3ccccc3)C2c2cccc(Br)c2)no1` (centres undefined), the Potency entry was “inactive”.

Consider `CCOC(=O)Cc1ccc(NC(=O)Nc2c[nH]c(=O)[nH]c2=O)cc1`, for which the Potency result was “inactive”.

Consider `CCN1CCN(C(=O)N[C@@H](C(=O)N[C@@H]2C(=O)N3C(C(=O)O)=C(CSc4nnnn4C)CS[C@H]23)c2ccc(O)cc2)C(=O)C1=O`, for which the Potency entry was “inactive”.

`Cc1ccc(Oc2cc(NC(=O)CCCn3nc(C)c([N+](=O)[O-])c3C)cc([N+](=O)[O-])c2)cc1`: the Potency was 16.4 µM (active).

`CCCc1nc2ccccc2n1C(C)C(=O)NC(C)(C)C` (centres undefined): the Potency entry is “inactive”.

With `CCSc1nnc(NC(=O)c2cc(=O)c3cc(C)c(C)cc3o2)s1`, the Potency entry was “inactive”.

For the compound `COC(=O)c1sc2[nH]c(=S)n(N)c(=O)c2c1C`, the Potency entry is “inactive”.

For the compound `NC(=O)[C@H]1CC2(CC(c3cccc(NC(=O)[C@H]4CCC(=O)N4)c3)=NO2)CN1C(=O)c1ccccc1C(=O)c1ccccc1` (some centres undefined), the Potency result was “inactive”.

For the compound `Cc1ccc(Cl)cc1NC(=O)C(C)n1nnc2sc(-c3ccccc3)cc2c1=O` (centres undefined), the Potency result is “inactive”.

The record behind these values is PubChem BioAssay AID686979 (National Center for Advancing Translational Sciences (NCATS), 2013).
